The record followed here is PubChem BioAssay (NCATS).

A short description of assay [1]: qHTS of pediatric cancer cell lines to identify multiple opportunities for drug repurposing: Confirmatory screen for SJ-GBM2 cells (AID 1347116). Also: nearly all actives have a fitted effect of over 60% in size. In short, it runs like this: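 Viability measured as metabolically active cells via CellTiter-Glo luminescence following 48 hours of compound exposure, 11-point dilutions in confirmatory testing. 500-1,000 cells/well plated 5 hours before dosing; controls were DMSO and 2.3 µM bortezomib.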
On the technique in general: In qHTS, concentration-response curves come from the screen itself.

Assay [2] is described as follows: qHTS of pediatric cancer cell lines to identify multiple opportunities for drug repurposing: Confirmatory screen for BT-37 cells (AID 1347117). Also: nearly all actives have a fitted effect of over 55% in size. In short, it runs like this:
(§1)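 Cells (500-1,000/well) in growth media were settled 5 h at 37 degrees C, then given compounds for 48 h. Viability was read as CellTiter-Glo luminescence. Primary runs used MIPE at 11 points (0.78 nM-46 µM) and NPC at 8 points (0.59 nM-46 µM); follow-ups used 11 points.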

A short description of assay [3]: qHTS of pediatric cancer cell lines to identify multiple opportunities for drug repurposing: Confirmatory screen for TC32 cells (AID 1347118).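 Also: cells exposed to compound for 48 h before the read; nearly all actives have a fitted effect of over 65% in size.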 In short, it runs like this: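 TC32 cells, 500-1,000/well in growth medium, compound-treated 48 h at 37 °C; viability from CellTiter-Glo luminescence. Primary screen: MIPE 11-point (0.78 nM–46 µM final), NPC 8-point (0.59 nM–46 µM final); confirmatory at 11-point dilutions.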

The nature of assay [4]: qHTS of pediatric cancer cell lines to identify multiple opportunities for drug repurposing: Confirmatory screen for control Hh wild type fibroblast cells (AID 1347121). Also: nearly all actives have a fitted effect of over 70% in size. In short, it runs like this:
as §1

Assay [5] is described as follows: qHTS of pediatric cancer cell lines to identify multiple opportunities for drug repurposing: Confirmatory screen for U-2 OS cells (AID 1347122). Also: nearly all actives have a fitted effect of over 65% in size. An outline of the steps: as §1
A short description of assay [6]: qHTS of pediatric cancer cell lines to identify multiple opportunities for drug repurposing: Confirmatory screen for Rh18 cells (AID 1347125). Also: nearly all actives have a fitted effect of over 55% in size. An outline of the steps: as §1
Assay [7] can be described thus: qHTS of pediatric cancer cell lines to identify multiple opportunities for drug repurposing: Confirmatory screen for Saos-2 cells (AID 1347127). Also: nearly all actives have a fitted effect of over 60% in size. In short, it runs like this:
as §1

Assay [8] is described as follows: qHTS of pediatric cancer cell lines to identify multiple opportunities for drug repurposing: Confirmatory screen for SK-N-SH cells (AID 1347129).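 Also: cells exposed to compound for 48 h before viability read; nearly all actives have a fitted effect of over 60% in size.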 In short, it runs like this:
as §1

Assay [9] deals with Zika virus NS2B-NS3 protease. The assay can be described thus: Primary screen GU AMC qHTS for Zika virus inhibitors (AID 1347154). Also: nearly all actives have a fitted effect of over 70% in size. An outline of the steps: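 Unlinked Zika NS2B hydrophilic domain/NS3 protease domain noncovalent complex (25 nM final) in 10 mM Tris-HCl pH 8.0, 0.01% Tween 20, with AMC peptide substrate. Fluorescence (ex 340, em 450 nm) change over 15 min, room temperature; percent inhibition fitted to 4-parameter Hill equation.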

Assay [10] in a line: qHTS of pediatric cancer cell lines to identify multiple opportunities for drug repurposing: Confirmatory screen for Rh30 cells (AID 1347126). Also: nearly all actives have a fitted effect of over 55% in size. In short, it runs like this:
as §1

Assay [11] in a line: qHTS of pediatric cancer cell lines to identify multiple opportunities for drug repurposing: Confirmatory screen for NB-EBc1 cells (AID 1347115).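 Also: cells exposed to compound for 48 h before the viability read; nearly all actives have a fitted effect of over 45% in size.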 An outline of the steps:
as §1

Assay [12] can be described thus: qHTS of pediatric cancer cell lines to identify multiple opportunities for drug repurposing: Confirmatory screen for Rh41 cells (AID 1347123).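 Also: 48 h compound exposure; nearly all actives have a fitted effect of over 60% in size.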 In short, it runs like this:
as §1

Assay [13] can be described thus: qHTS of pediatric cancer cell lines to identify multiple opportunities for drug repurposing: Confirmatory screen for OHS-50 cells (AID 1347128).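 Also: compound exposure lasted 48 h at 37 degrees C; nearly all actives have a fitted effect of over 55% in size.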 In short, it runs like this: as §1
Assay [14] in a line: qHTS of pediatric cancer cell lines to identify multiple opportunities for drug repurposing: Confirmatory screen for MG 63 (6-TG R) cells (AID 1347119). Also: nearly all actives have a fitted effect of over 55% in size. In short, it runs like this:
as §1

Assay [15] is described as follows: qHTS of pediatric cancer cell lines to identify multiple opportunities for drug repurposing: Confirmatory screen for RD cells (AID 1347124).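 Also: cells exposed to compound for 48 h before viability readout; nearly all actives have a fitted effect of over 65% in size.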 An outline of the steps: as §1
Another assay concerns the target Furin (Homo sapiens) (UniProt P09958). The assay can be described thus: Furin counterscreen qHTS for Zika virus inhibitors (AID 1347149). Also: nearly all actives have a fitted effect of over 70% in size. In short, it runs like this:
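Counterscreen measures cleavage of 2 microM BOC-RVRR-AMC, below its ~15 microM Km, by 5 nM full-length human furin at pH 7.0 after a 15-min compound preincubation. Inhibition derives from the 15-min fluorescence increase at 37C.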

Inconclusive results are not listed. Activity calls are given as the source filed them. Calls follow the shape of the dose curve; as a rule, active = well fitted curve in the direction sought with a large enough effect; inconclusive = small, poorly fitted or top-dose-only effect, or another doubt; inactive = no such curve, though single readings can be large; an effect the other way counts as inactive or inconclusive.
Potency is read from the fitted curve at half-maximal effect.

Furin (Homo sapiens), sequence (P09958 whole entry, looked up): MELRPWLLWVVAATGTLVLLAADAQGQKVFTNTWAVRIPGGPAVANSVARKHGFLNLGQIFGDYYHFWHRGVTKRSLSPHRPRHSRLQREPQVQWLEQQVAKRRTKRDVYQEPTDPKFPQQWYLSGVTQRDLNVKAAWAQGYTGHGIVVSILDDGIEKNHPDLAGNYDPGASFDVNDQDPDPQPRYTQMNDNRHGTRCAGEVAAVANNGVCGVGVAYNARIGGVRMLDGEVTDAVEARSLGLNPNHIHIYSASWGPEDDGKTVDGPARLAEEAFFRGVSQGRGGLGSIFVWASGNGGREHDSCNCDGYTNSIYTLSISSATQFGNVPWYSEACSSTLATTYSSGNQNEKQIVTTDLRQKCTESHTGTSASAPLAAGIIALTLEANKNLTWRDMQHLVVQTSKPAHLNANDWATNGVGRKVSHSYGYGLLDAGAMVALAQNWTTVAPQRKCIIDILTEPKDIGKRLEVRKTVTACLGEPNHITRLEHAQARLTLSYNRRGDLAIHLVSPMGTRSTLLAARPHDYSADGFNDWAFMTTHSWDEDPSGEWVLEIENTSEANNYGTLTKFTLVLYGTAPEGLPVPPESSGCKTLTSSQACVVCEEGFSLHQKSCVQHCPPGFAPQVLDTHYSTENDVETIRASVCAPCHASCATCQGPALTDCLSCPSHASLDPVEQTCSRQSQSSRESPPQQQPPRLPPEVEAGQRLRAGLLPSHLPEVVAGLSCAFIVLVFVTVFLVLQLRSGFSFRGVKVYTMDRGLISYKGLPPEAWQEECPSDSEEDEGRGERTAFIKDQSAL

For the compound `NC(=O)c1cccc2cn(-c3ccc([C@@H]4CCCNC4)cc3)nc12`, the Potency result in assay [1], in assay [4], in [5], in assay [6], in assay [7] and in [8] was “inactive” throughout. Also, the figures for the Potency in assay [2], in assay [3] and in assay [9] were 5.22 µM (active), 1.65 µM (active) and 24.1 µM (active), respectively.
For `COc1cc(=C2C=c3ccccc3=N2)[nH]c1=Cc1[nH]c(C)cc1C`, the Potency in assay [1] is 43.7 µM (active); in assay [2], 7.37 µM (active); in [3] it was 7.37 µM (active); in assay [10], 17.4 µM (active); in assay [7] it was 8.27 µM (active); in assay [8], 1.24 µM (active). Moreover, in [9], the Potency entry is “inactive”.
Take `Cc1cn(-c2cc(NC(=O)c3ccc(C)c(Nc4nccc(-c5cccnc5)n4)c3)cc(C(F)(F)F)c2)cn1`: the Potency entry in assay [11], in [4] and in assay [9] was “inactive” each time. In addition, the Potency in assay [2] was 16.5 µM (active); in assay [12], 11.7 µM (active); in assay [10] it was 20.8 µM (active); in [13] it was 18.5 µM (active); in assay [8], 18.7 µM (active).
In the case of `CC(C)(C)c1cnc(CSc2cnc(NC(=O)C3CCNCC3)s2)o1`, the Potency in [1] is 0.414 µM (active); in [2], 0.261 µM (active); in assay [3], 0.465 µM (active); in assay [5], 1.31 µM (active); in assay [12] it was 0.329 µM (active); in assay [7] it was 0.465 µM (active). The Potency in [13] was 0.329 µM (active); in assay [8], 0.935 µM (active). Also, the Potency result in [4] and in [9] was “inactive” in each case.
On to `C=C1C(=CC=C2CCC[C@]3(C)[C@@H]([C@H](C)C=C[C@H](C)C(C)C)CC[C@@H]23)C[C@@H](O)C[C@@H]1O`, for which the Potency is 4.14 µM (active) in assay [11] and 2.93 µM (active) in assay [14]. Further, the Potency entry in [4], in assay [6], in assay [7], in assay [8] and in assay [9] was “inactive” in each case.
On to `CN(C)CC(C)(C)CNc1nn2c(-c3ccccc3)nnc2cc1C1CCC1`, for which the Potency result in [11], in [14], in assay [4], in assay [15], in assay [6] and in assay [7] was “inactive” each time. The Potency result in assay [13], in [8] and in [9] was “inactive” each time.
Turning to `CC(C)c1cc(C(=O)N2Cc3ccc(CN4CCN(C)CC4)cc3C2)c(O)cc1O`, the Potency is 0.414 µM (active) in assay [2]; 0.465 µM (active) in assay [3]; 0.414 µM (active) in assay [5]; 0.585 µM (active) in [12]; 0.657 µM (active) in assay [6]; 0.585 µM (active) in assay [10]. The Potency in assay [8] was 0.469 µM (active). Moreover, the Potency result in assay [4] and in assay [9] was “inactive” in each case.
Take `Cc1cc(Nc2cc(NC(=O)c3c(Cl)cccc3Cl)ccn2)nc(N)n1`: the Potency result in assay [1] and in assay [9] was “inactive” in each case. Also, the Potency is 5.22 µM (active) in [2]; 20.8 µM (active) in assay [4]; 0.269 µM (active) in assay [12]; 24 µM (active) in assay [10]; 1.31 µM (active) in assay [7]; 0.369 µM (active) in assay [13]. The Potency in [8] is 13.6 µM (active).
For the compound `CC(C)(C)NC(=O)[C@H]1CN(Cc2cccnc2)CCN1C[C@@H](O)C[C@@H](Cc1ccccc1)C(=O)N[C@H]1c2ccccc2C[C@H]1O`, the Potency result in assay [11], in assay [4], in [6], in [8] and in assay [9] was “inactive” throughout. For the same compound, the Potency is 23.3 µM (active) in [14], 23.3 µM (active) in [5], 20.8 µM (active) in [12] and 18.5 µM (active) in assay [10].
Regarding `Cc1cc(C(=O)N2CCN(c3cccc(Cl)c3)CC2)n(-c2ccccc2)n1`, the Potency is 5.22 µM (active) in assay [2], 2.61 µM (active) in assay [3], 1.65 µM (active) in assay [14] and 3.29 µM (active) in [5]. The Potency result in assay [4], in assay [8] and in assay [9] was “inactive” throughout.
For the compound `COC(=O)Nc1ccc(-c2nc(N3CCOCC3)c3cnn(C4CCN(Cc5cccnc5)CC4)c3n2)cc1`, the Potency was 0.928 µM (active) in [2]; 1.31 µM (active) in [3]; 1.85 µM (active) in [14]; 11.7 µM (active) in [5]; 1.31 µM (active) in assay [12]; 5.85 µM (active) in assay [10]. In addition, the Potency in assay [8] is 14.8 µM (active). Further, the Potency result in assay [9] was “inactive”.
Regarding `COc1cc(Nc2ncc(F)c(Nc3ccc4c(n3)N(COP(=O)(O)O)C(=O)C(C)(C)O4)n2)cc(OC)c1OC`, the Potency was 10.4 µM (active) in assay [2]; 5.85 µM (active) in assay [3]; 2.33 µM (active) in assay [14]; 4.14 µM (active) in assay [5]; 3.29 µM (active) in assay [12]; 2.33 µM (active) in [10]. Also, the Potency in assay [7] was 7.37 µM (active); in [13], 5.22 µM (active); in assay [8] it was 2.35 µM (active).
As for `CN1CCN(c2cc(C(=O)Nc3ccc4c(c3)-c3c(c(C(N)=O)nn3-c3ccc(F)cc3)CC4)c(Cl)cn2)CC1`, the Potency in assay [2] was 20.8 µM (active); in assay [3] it was 20.8 µM (active); in [12], 14.7 µM (active); in assay [6], 26.1 µM (active); in assay [10] it was 0.465 µM (active); in assay [13], 23.3 µM (active). In [8], the Potency was 20.9 µM (active). Moreover, the Potency result in assay [9] is “inactive”.
Turning to `Cc1cn2c(-c3cn[nH]c3)cnc2c(Nc2ccc(C(=O)N3CCNCC3)cc2F)n1`, the Potency result in assay [11], in [4], in [5] and in assay [9] was “inactive” each time. The Potency in assay [2] is 10.4 µM (active); in [12] it was 5.85 µM (active); in [10] it was 16.5 µM (active); in assay [13], 16.5 µM (active); in assay [8], 7.43 µM (active).
For the compound `CCn1cc(-c2ccnc3[nH]c(-c4cccc(CN(C)C)c4)cc23)c(-c2ccc(NC(=O)N(C)C)cc2)n1`, the Potency in assay [1] is 0.928 µM (active); in assay [2], 5.22 µM (active); in [14], 1.85 µM (active); in [12], 1.85 µM (active); in assay [6] it was 16.5 µM (active); in assay [10] it was 0.293 µM (active). The Potency was 16.5 µM (active) in assay [7], 2.96 µM (active) in [8] and 21.5 µM (active) in the assay with Furin (Homo sapiens).
On to `CC(C)(O)c1cc2nc(-c3cnc(N)nc3)nc(N3CCOCC3)c2s1`, for which the Potency is 1.65 µM (active) in assay [2]; 0.827 µM (active) in [3]; 0.369 µM (active) in assay [14]; 1.65 µM (active) in assay [6]; 1.65 µM (active) in [7]; 2.93 µM (active) in assay [13]. The Potency in assay [8] was 0.935 µM (active). For the same compound, the Potency result in assay [9] was “inactive”.
For the compound `CNC(=O)c1nn(C)c2c1C(C)(C)Cc1cnc(Nc3ccc(N4CCN(C)CC4)cc3)nc1-2`, the Potency in assay [1] is 0.657 µM (active); in [2] it was 1.04 µM (active); in assay [5] it was 1.31 µM (active); in assay [12], 3.29 µM (active); in [15], 0.233 µM (active); in [6] it was 4.65 µM (active). Further, the Potency is 0.928 µM (active) in assay [10], 5.85 µM (active) in assay [13] and 1.18 µM (active) in [8]. The Potency result in assay [4] and in assay [9] was “inactive” throughout.
